Consider 31 molecules from the supplement of paper PMC12340641.

Assay [1] deals with IKZF1 (dCK*-IKZF1 fusion in HEK293FT) (UniProt Q13422). The experiment in a line: inhibition of IKZF1 HTRF signal (DMSO = 0%, pomalidomide 10 uM = 100%); higher = lower IKZF1 protein level. The note with it: compound concentration: 5 uM, overnight (~20 h). In outline: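 After overnight treatment at 37 °C with 5 μM compound in single wells, HEK293FT cells (2000/well, 384-well) stably expressing an IKZF1 fusion were lysed for 30 min at room temperature. A commercial HTRF total-IKZF1 antibody kit was incubated with the lysate overnight, and the time-resolved FRET ratio at 665/620 nm was corrected for background. Data are given as percent inhibition of IKZF1 signal relative, on each plate, to vehicle and a reference degrader, set at 0% and 100% respectively.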
In general terms: TR-FRET usually uses a lanthanide donor and a delayed reading to cut background.

A further assay deals with HEK293FT dCK*-only. The experiment in a line: relative growth in counter assay (no AraC = 100%, AraC + DMSO = 0%); higher = more growth rescue independent of IKZF1. The following applies: compound concentration: 5 uM; AraC concentration: 0.3 uM; overnight pretreatment + 4 days AraC. The essentials:
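Counter assay in HEK293FT cells expressing dCK* alone (300/well, 384-well). Cells received 5 μM compound 2 h after seeding, then after overnight at 37 °C a nucleoside suicide substrate at 0.3 μM plus medium for 4 days. On day 5, Hoechst 33342-stained nuclei were counted by imaging. Relative growth was normalised per plate to wells without suicide substrate (100%) and substrate plus vehicle (0%).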

For a further assay, the system named is HEK293FT dCK*-IKZF1. As to the kind of experiment: relative growth recovery (pomalidomide 10 uM = 100%, DMSO = 0%); higher = more growth rescue (IKZF1 fusion degradation). The note with it: compound concentration: 5 uM; AraC concentration: 0.3 uM; overnight pretreatment + 4 days AraC. In outline:
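HEK293FT cells stably expressing a dCK*-IKZF1 fusion (300/well, 384-well) received 5 μM compound 2 h after seeding. After overnight at 37 °C they received a nucleoside suicide substrate at 0.3 μM plus medium for 4 days. On day 5, Hoechst 33342-stained nuclei were counted by whole-well imaging. Growth recovery was normalised per plate to a reference degrader (100%) and vehicle (0%); values are means of duplicates run on different days.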

Structures can show the parent of a compound that is named as a salt.

Chain of IKZF1 (dCK*-IKZF1 fusion in HEK293FT) (Q13422 whole entry, looked up, the tested form may be a part): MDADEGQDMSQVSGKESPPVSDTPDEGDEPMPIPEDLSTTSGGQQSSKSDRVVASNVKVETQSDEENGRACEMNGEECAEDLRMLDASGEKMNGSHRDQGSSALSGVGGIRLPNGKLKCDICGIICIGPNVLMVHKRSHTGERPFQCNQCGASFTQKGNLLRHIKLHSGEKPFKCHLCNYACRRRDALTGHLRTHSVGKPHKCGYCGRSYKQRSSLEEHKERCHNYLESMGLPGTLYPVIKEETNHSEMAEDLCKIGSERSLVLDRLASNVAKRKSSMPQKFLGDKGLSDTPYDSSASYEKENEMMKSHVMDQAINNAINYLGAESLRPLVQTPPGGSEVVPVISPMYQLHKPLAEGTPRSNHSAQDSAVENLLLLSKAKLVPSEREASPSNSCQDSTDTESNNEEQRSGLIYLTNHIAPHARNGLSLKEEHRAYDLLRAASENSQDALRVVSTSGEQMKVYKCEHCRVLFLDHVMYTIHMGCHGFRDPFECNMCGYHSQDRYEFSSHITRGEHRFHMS

For the molecule `CC(CCc1ccc(O)cc1)NCCc1ccc(O)c(O)c1` (stereo not drawn) [Dobutamine (hydrochloride)], the “inhibition of IKZF1 HTRF signal” value in assay [1] was -39.6%. Besides, the “relative growth in counter assay” value in the assay on HEK293FT dCK*-only is -8.05%. Further, in the assay with HEK293FT dCK*-IKZF1, the relative growth recovery was -1.22%.
`O=C1C=CC(=O)C2=C1C1c3ccccc3C2c2ccccc21`: in assay [1], the “inhibition of IKZF1 HTRF signal” value was -32.2%. The “relative growth in counter assay” value in the assay with HEK293FT dCK*-only is -0.91%. Also, the relative growth recovery in the assay with HEK293FT dCK*-IKZF1 is -0.735%.
The corresponding values for `CSc1ccc2c(c1)C(N1CCN(C)CC1)Cc1ccccc1S2` (stereo not drawn) are -34.7%, -1.22% and -1.56%.
Consider `O=c1n(CC2CO2)c(=O)n(CC2CO2)c(=O)n1CC1CO1` (stereo not drawn) [Triglycidyl isocyanurate], for which the “inhibition of IKZF1 HTRF signal” value in assay [1] is 30.6%. Also, the “relative growth in counter assay” value in the assay on HEK293FT dCK*-only is -31.7%. Also, the relative growth recovery in the assay with HEK293FT dCK*-IKZF1 was -10.8%.
`CCCCCCC[N+](CC)(CC)CCCCc1ccc(Cl)cc1` [clofilium]: the “inhibition of IKZF1 HTRF signal” value in assay [1] was -21.8%. Besides, the “relative growth in counter assay” value with HEK293FT dCK*-only was -3.59%. For the same molecule, in the assay with HEK293FT dCK*-IKZF1, the relative growth recovery was -1.53%.
In the case of `CCCCC(=O)OCC(=O)[C@]1(O)Cc2c(O)c3c(c(O)c2[C@@H](O[C@H]2C[C@H](NC(=O)C(F)(F)F)[C@H](O)[C@H](C)O2)C1)C(=O)c1c(OC)cccc1C3=O` [Valrubicin], the “inhibition of IKZF1 HTRF signal” value in assay [1] was -26.2%. Besides, in the assay with HEK293FT dCK*-only, the “relative growth in counter assay” value is -34.4%. Moreover, the relative growth recovery with HEK293FT dCK*-IKZF1 was -11.8%.
As for `O=C(O)c1cc(/N=N/c2ccc(O)c(C(=O)O)c2)ccc1O`, the “inhibition of IKZF1 HTRF signal” value in assay [1] was -32.5%. In addition, in the assay on HEK293FT dCK*-only, the “relative growth in counter assay” value was -4.73%. In addition, the relative growth recovery with HEK293FT dCK*-IKZF1 amounted to 3.38%.
For `Cc1ccc2c(=O)c3ccccc3n(CCCN)c2c1C` the same measures were -12.2%, -35.5% and -14.4%.
For the molecule `CCc1oc2ccccc2c1C(=O)c1cc(Br)c(O)c(Br)c1`, in assay [1], the “inhibition of IKZF1 HTRF signal” value is 11.6%. Further, in the assay with HEK293FT dCK*-only, the “relative growth in counter assay” value is -6.05%. In addition, in the assay with HEK293FT dCK*-IKZF1, the relative growth recovery was -2.28%.
As for `COc1cc(N2CCN(C)CC2)ccc1Nc1nccc(-c2cn(C)c3cnccc23)n1`, the “inhibition of IKZF1 HTRF signal” value in assay [1] is -30.7%. For the same molecule, the “relative growth in counter assay” value in the assay on HEK293FT dCK*-only is -9.1%. Moreover, the relative growth recovery in the assay on HEK293FT dCK*-IKZF1 is -0.12%.
In the case of `C=C1C(=O)O[C@@H]2C=C(C)CCC=C(C)CC[C@@H]12` [costunolide], the “inhibition of IKZF1 HTRF signal” value in assay [1] was -26.8%. In the assay with HEK293FT dCK*-only, the “relative growth in counter assay” value was -18.2%. Further, in the assay with HEK293FT dCK*-IKZF1, the relative growth recovery is -0.955%.
For `O=S(=O)(O)CCSSCCS(=O)(=O)O`, in assay [1], the “inhibition of IKZF1 HTRF signal” value was -1.7%. Also, in the assay with HEK293FT dCK*-only, the “relative growth in counter assay” value was -2.36%. Besides, the relative growth recovery in the assay with HEK293FT dCK*-IKZF1 was 0.365%.
With `CC[n+]1c(-c2ccccc2)c2cc(N)ccc2c2ccc(N)cc21`, the “inhibition of IKZF1 HTRF signal” value in assay [1] was 39.8%. The “relative growth in counter assay” value with HEK293FT dCK*-only was -32.8%. The relative growth recovery with HEK293FT dCK*-IKZF1 is -12.2%.
On to `Cc1cc(C(C)(C)CC(C)(C)C)ccc1OCCOCC[N+](C)(C)Cc1ccccc1`, for which, in assay [1], the “inhibition of IKZF1 HTRF signal” value was -17.4%. In addition, the “relative growth in counter assay” value in the assay with HEK293FT dCK*-only is -4.05%. The relative growth recovery in the assay on HEK293FT dCK*-IKZF1 was determined as 5.47%.
Consider `CC(C)(N)c1nc(-c2ccc(OC(F)(F)F)cc2)c[nH]1`, for which the “inhibition of IKZF1 HTRF signal” value in assay [1] is -29.8%. In addition, the “relative growth in counter assay” value in the assay on HEK293FT dCK*-only is 5.76%. The relative growth recovery in the assay on HEK293FT dCK*-IKZF1 is -3.6%.
For `CCc1c2c(nc3ccc(OC(=O)N4CCC(N5CCCCC5)CC4)cc13)-c1cc3c(c(=O)n1C2)COC(=O)[C@]3(O)CC` [Irinotecan HCl] the same measures were -17.6%, -35.4% and -15.1%.
Regarding `C1CCC(C(CC2CCCCN2)C2CCCCC2)CC1` (stereo not drawn), the “inhibition of IKZF1 HTRF signal” value in assay [1] was 11.6%. Besides, in the assay on HEK293FT dCK*-only, the “relative growth in counter assay” value was -1.13%. In addition, the relative growth recovery with HEK293FT dCK*-IKZF1 is -2.33%.
As to `Nc1cc(N2CCCCC2)nc(N)[n+]1[O-]`, in assay [1], the “inhibition of IKZF1 HTRF signal” value was -27.1%. The “relative growth in counter assay” value in the assay with HEK293FT dCK*-only is -5.79%. Moreover, the relative growth recovery with HEK293FT dCK*-IKZF1 was -0.55%.
For the molecule `Nc1nnc(-c2cccc(Cl)c2Cl)c(N)n1`, the “inhibition of IKZF1 HTRF signal” value in assay [1] was -57.4%. Besides, the “relative growth in counter assay” value with HEK293FT dCK*-only came to 0.9%. For the same molecule, the relative growth recovery in the assay with HEK293FT dCK*-IKZF1 is -1.71%.
Regarding `CNC[C@H](O)c1ccc(O)c(O)c1`, the “inhibition of IKZF1 HTRF signal” value in assay [1] was -26.9%. In addition, the “relative growth in counter assay” value in the assay with HEK293FT dCK*-only was -15.6%. For the same molecule, the relative growth recovery in the assay with HEK293FT dCK*-IKZF1 was -7%.
`O=C1Nc2ccc(Cl)cc2[C@@](C#CC2CC2)(C(F)(F)F)O1` [Efavirenz]: in assay [1], the “inhibition of IKZF1 HTRF signal” value was determined as 0.88%. Moreover, in the assay with HEK293FT dCK*-only, the “relative growth in counter assay” value is -1.3%. For the same molecule, the relative growth recovery in the assay on HEK293FT dCK*-IKZF1 is 0.45%.
The corresponding values for `COc1c(C/C=C(\C)CCC(=O)O)c(O)c2c(O)occ2c1C` [Mycophenolic Acid] are 14.9%, -30.9% and -9.99%.
As for `CSCC[C@H](N)C(=O)O` [L-methionine], in assay [1], the “inhibition of IKZF1 HTRF signal” value was -9.26%. In the assay on HEK293FT dCK*-only, the “relative growth in counter assay” value is -0.43%. Also, the relative growth recovery in the assay with HEK293FT dCK*-IKZF1 amounted to 1.19%.
Regarding `Clc1ccc(COC(Cn2ccnc2)c2ccc(Cl)cc2Cl)cc1` (stereo not drawn) [Econazole Nitrate], the “inhibition of IKZF1 HTRF signal” value in assay [1] was -40.1%. The “relative growth in counter assay” value in the assay with HEK293FT dCK*-only came out at 3.6%. Besides, the relative growth recovery in the assay on HEK293FT dCK*-IKZF1 was found to be 4.02%.
Consider `CO/N=C1\C[C@]2(C[C@@H]3C[C@@H](C/C=C(\C)C[C@@H](C)/C=C/C=C4\CO[C@@H]5[C@H](O)C(C)=C[C@@H](C(=O)O3)[C@]45O)O2)O[C@H](/C(C)=C/C(C)C)[C@H]1C`, for which, in assay [1], the “inhibition of IKZF1 HTRF signal” value was -19.4%. Moreover, in the assay with HEK293FT dCK*-only, the “relative growth in counter assay” value was -0.37%. For the same molecule, in the assay on HEK293FT dCK*-IKZF1, the relative growth recovery was -1.09%.
Regarding `CCN(CC)CCCN(c1ccccc1)C1Cc2ccccc2C1` [aprindine], in assay [1], the “inhibition of IKZF1 HTRF signal” value was 2.2%. Also, the “relative growth in counter assay” value in the assay with HEK293FT dCK*-only worked out at 4.05%. In addition, the relative growth recovery in the assay on HEK293FT dCK*-IKZF1 is 1.23%.
As for `Cc1ccc(S(=O)(=O)NC(=O)NN2CC3CCCC3C2)cc1` (stereo not drawn), in assay [1], the “inhibition of IKZF1 HTRF signal” value is -29.9%. In addition, the “relative growth in counter assay” value in the assay with HEK293FT dCK*-only worked out at 3.82%. Moreover, in the assay with HEK293FT dCK*-IKZF1, the relative growth recovery was determined as 1.34%.
As to `Cc1cc2nc3ccc(N(C)C)cc3[s+]c2cc1N`, in assay [1], the “inhibition of IKZF1 HTRF signal” value was -22.7%. In the assay on HEK293FT dCK*-only, the “relative growth in counter assay” value was -34.5%. For the same molecule, the relative growth recovery with HEK293FT dCK*-IKZF1 is -13.5%.
In the case of `COC(=O)Nc1nc2ccc(Sc3ccccc3)cc2[nH]1`, the “inhibition of IKZF1 HTRF signal” value in assay [1] was -26.6%. In addition, the “relative growth in counter assay” value in the assay with HEK293FT dCK*-only is -32.4%. In the assay with HEK293FT dCK*-IKZF1, the relative growth recovery was -9.72%.
For the molecule `O=C1OC2(c3ccc(O)cc3Oc3cc(O)ccc32)c2ccccc21`, in assay [1], the “inhibition of IKZF1 HTRF signal” value stood at 28.2%. Besides, the “relative growth in counter assay” value in the assay on HEK293FT dCK*-only was -3.82%. For the same molecule, in the assay on HEK293FT dCK*-IKZF1, the relative growth recovery was -3.9%.
For `CC[C@H](C)[C@H]1O[C@]2(CC[C@@H]1C)C[C@@H]1C[C@@H](C/C=C(\C)[C@@H](O[C@H]3C[C@H](OC)[C@@H](O[C@H]4C[C@H](OC)[C@@H](O)[C@H](C)O4)[C@H](C)O3)[C@@H](C)/C=C/C=C3\CO[C@@H]4[C@H](O)C(C)=CC(C(=O)O1)[C@]34O)O2` (stereo partly drawn) [Ivermectin], in assay [1], the “inhibition of IKZF1 HTRF signal” value was -28.1%. Besides, the “relative growth in counter assay” value in the assay with HEK293FT dCK*-only is -2.12%. The relative growth recovery in the assay on HEK293FT dCK*-IKZF1 was found to be 0.635%.
